Z-score and composite z-score data for 13 compounds are collected here from PubChem BioAssay.

The source made the active and inactive calls.

Assay [1] can be described thus: optical density shifts of acrAB sulA E. coli – strain DRC41, OD650, 48 h, E. coli filamentation inducer project, primary screen (AID 1152).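 Note: E. coli MC1000 strain DRC41 lacking acrAB efflux pump and sulA.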 Conditions: higher = more signal, called active from +8 up or from −8 down.
Assay [2] can be described thus: probe aLefty1 binding on compound microarray – biochemical, small-molecule microarray, 635/667 nm fluorescence, primary screen (AID 1153).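 Note: score merges spot fluorescence with signal-to-noise ratio from the scanned slide images.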 Conditions: higher = more signal.
Assay [3] is described as follows: plasmodial surface anion channel blockers, osmotic lysis – cell-based, P. falciparum Indochina, OD700, 1 h, primary screen (AID 1154). Conditions: P. falciparum Indochina infected RBC osmotic lysis, higher = more signal, called active from +8 up or from −8 down.
The nature of assay [4]: plasmodial surface anion channel blockers, osmotic lysis – cell-based, P. falciparum Indochina, OD700, 2 h, primary screen (AID 1155).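 Note: lysis reports solute entry through the parasite surface anion channel PSAC.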 To be noted: P. falciparum Indochina infected erythrocytes, higher = more signal, called active from +8 up or from −8 down.
Assay [5] in a line: changes in parasitized red cell lysis, either direction – P. falciparum Indochina, OD700, 3 h, PSAC antagonist project, primary screen (AID 1156). Conditions: P. falciparum-infected erythrocytes, osmotic lysis, higher = more signal, called active from +8 up or from −8 down.
The nature of assay [6]: plasmodial surface anion channel blockers, osmotic lysis – cell-based, P. falciparum Indochina, OD700, 18 h, primary screen (AID 1157). To be noted: P. falciparum Indochina infected erythrocytes, osmotic lysis OD700, 18 h; higher = more signal, called active from +8 up or from −8 down.
The nature of assay [7]: S6 kinase pathway phospho-S6 level changes – cell-based, A549, cytoblot, luminescence, serum-stimulated, primary screen (AID 1158).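 Note: serum-stimulated A549 lung adenocarcinoma cells; signal is phosphorylated S6 detected by cytoblot immunostaining with HRP secondary.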 Conditions: 5 h, higher = more signal.
In assay [8] the target is NADPH oxidase 2 (Homo sapiens) (UniProt P04839). As to the kind of experiment: compounds shifting NOX2 Amplex Red fluorescence – cell-based, HEK293-NOX2, PMA-stimulated, NOX inhibitor project, primary screen (AID 1159). Note: test concentration not given here. Conditions: 45 min, higher = more signal, called active from +8 up or from −8 down.
The target of assay [9] is NADPH oxidase 4 (Homo sapiens) (UniProt Q9NPH5). Nature of the assay: compounds shifting NOX4 Amplex Red fluorescence – cell-based, HEK293-NOX4, tetracycline-induced, NOX inhibitor project, primary screen (AID 1160). To be noted: HEK293-NOX4, Amplex Red H2O2 fluorescence, 45 min; higher = more signal, called active from +8 up or from −8 down.
Assay [10] has as its target NADPH oxidase 5 (Homo sapiens) (UniProt Q96PH1). Nature of the assay: compounds shifting NOX5 Amplex Red fluorescence – cell-based, HEK293-NOX5, NOX inhibitor project, primary screen (AID 1161). To be noted: HEK293-NOX5, ionomycin, 45 min, higher = more signal.

NADPH oxidase 5 (Homo sapiens), sequence (Q96PH1 whole entry, looked up): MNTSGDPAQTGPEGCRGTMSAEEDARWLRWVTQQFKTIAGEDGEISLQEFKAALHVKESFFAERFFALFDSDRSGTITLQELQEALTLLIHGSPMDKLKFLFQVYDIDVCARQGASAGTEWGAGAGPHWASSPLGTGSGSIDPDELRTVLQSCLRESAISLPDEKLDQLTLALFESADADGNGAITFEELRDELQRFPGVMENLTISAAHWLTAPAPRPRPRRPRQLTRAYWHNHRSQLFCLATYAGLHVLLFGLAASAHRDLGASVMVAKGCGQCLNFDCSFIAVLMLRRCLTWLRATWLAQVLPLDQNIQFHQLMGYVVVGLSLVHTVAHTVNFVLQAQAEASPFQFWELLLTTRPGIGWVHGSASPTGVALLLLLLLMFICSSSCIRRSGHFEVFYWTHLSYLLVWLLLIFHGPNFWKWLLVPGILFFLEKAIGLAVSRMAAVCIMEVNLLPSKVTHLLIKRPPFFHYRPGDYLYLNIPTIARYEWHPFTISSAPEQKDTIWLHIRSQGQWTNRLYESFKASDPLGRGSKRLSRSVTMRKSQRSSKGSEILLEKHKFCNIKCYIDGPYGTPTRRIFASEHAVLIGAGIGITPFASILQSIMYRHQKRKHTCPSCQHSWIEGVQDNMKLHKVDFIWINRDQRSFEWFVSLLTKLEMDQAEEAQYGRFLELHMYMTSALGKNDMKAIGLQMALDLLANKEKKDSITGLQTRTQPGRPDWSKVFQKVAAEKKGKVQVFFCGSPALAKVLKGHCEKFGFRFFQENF
NADPH oxidase 2 (Homo sapiens), sequence (P04839 whole entry, looked up): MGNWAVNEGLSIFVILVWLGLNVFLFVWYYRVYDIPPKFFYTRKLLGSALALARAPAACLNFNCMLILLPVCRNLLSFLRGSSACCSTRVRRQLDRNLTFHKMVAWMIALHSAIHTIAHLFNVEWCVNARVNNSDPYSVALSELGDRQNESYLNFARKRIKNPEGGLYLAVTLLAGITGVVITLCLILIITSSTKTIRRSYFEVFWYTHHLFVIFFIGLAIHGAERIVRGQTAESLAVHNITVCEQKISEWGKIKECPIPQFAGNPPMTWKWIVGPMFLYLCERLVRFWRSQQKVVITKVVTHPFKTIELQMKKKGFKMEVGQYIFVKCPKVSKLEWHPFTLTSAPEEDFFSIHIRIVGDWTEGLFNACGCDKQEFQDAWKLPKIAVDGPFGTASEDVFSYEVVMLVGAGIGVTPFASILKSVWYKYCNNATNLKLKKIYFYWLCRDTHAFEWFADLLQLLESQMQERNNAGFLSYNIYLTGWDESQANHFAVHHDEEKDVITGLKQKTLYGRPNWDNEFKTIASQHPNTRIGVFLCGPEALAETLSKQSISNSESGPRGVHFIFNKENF
NADPH oxidase 4 (Homo sapiens), sequence (Q9NPH5 whole entry, looked up): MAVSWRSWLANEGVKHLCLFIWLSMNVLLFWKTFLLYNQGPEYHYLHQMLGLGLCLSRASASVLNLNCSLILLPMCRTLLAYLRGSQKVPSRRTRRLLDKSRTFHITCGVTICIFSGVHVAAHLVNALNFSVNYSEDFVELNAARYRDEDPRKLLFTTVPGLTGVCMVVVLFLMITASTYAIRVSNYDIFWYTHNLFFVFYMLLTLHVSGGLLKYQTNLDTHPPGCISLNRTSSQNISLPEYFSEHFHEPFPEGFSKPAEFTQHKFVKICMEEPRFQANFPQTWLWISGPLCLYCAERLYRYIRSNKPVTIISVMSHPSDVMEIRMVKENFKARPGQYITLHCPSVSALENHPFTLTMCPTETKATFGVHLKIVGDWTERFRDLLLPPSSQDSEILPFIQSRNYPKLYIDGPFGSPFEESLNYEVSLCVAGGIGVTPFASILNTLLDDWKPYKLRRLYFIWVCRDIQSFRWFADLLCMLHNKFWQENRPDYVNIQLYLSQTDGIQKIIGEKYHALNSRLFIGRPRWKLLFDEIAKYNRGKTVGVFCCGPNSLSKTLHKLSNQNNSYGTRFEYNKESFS

For `COc1ccccc1CN1C(=O)c2ccccc2[C@@H](C(=O)NCCN2CCOCC2)[C@@H]1c1ccc(CO)cc1`, the z-score in [1] is -0.0157 (inactive); in assay [3], 2.67 (inactive); in assay [4], 0.0298 (inactive); in assay [5], 1.56 (inactive); in assay [6] it was 0.695 (inactive); in assay [7], 0.513. In addition, the z-score in assay [8] was 1.26 (inactive); in [9] it was -0.65 (inactive); in assay [10] it was -2.47. This compound also had a composite z-score in [2] of -0.211.
For `CCOC(=O)[C@H]1C[C@H]2O[C@@]23C[C@H]1C(=O)N1CCCC1[C@@H]3O[Si](C)(C)C(C)(C)C` (stereo not given in full), the z-score is -0.954 (inactive) in assay [1]; 1.35 (inactive) in [3]; 0.23 (inactive) in assay [4]; 0.183 (inactive) in assay [5]; 0.158 (inactive) in assay [6]; -0.67 in [7]. The z-score in assay [8] is 1.05 (inactive); in assay [9], 0.302 (inactive); in [10], -1.7. For the same compound, in assay [2], the composite z-score was -0.0573.
For `COCCOC(=O)N1C(=O)[C@@]2(c3cc(C#CC4=CCCCC4)ccc31)[C@H](C(=O)NC[C@H](O)c1ccccc1)[C@H]1C(=O)O[C@H](c3ccccc3)[C@H](c3ccccc3)N1[C@@H]2c1ccc(O)cc1`, the z-score was 1.8 (inactive) in assay [1]; 0.602 (inactive) in assay [3]; 0.793 (inactive) in [4]; 0.0873 (inactive) in assay [5]; 0.554 (inactive) in [6]; -0.176 in [7]. The z-score in [8] is 1.2 (inactive); in [9], 0.349 (inactive); in [10] it was 1.22. The compound also yielded a composite z-score in assay [2] of 0.265.
Regarding `COc1ccc(C(O)C2C=CC3C(=O)N(c4ccccc4)C(=O)C3N2Nc2ccc([N+](=O)[O-])cc2)cc1OCc1ccccc1` (stereo not given), the z-score was -1.64 (inactive) in assay [1]; 14.2 (active) in [3]; 2.71 (inactive) in [4]; 0.107 (inactive) in [5]; 0.926 (inactive) in assay [6]; -0.881 in assay [7]. For the same compound, the values for the z-score in assay [8], in assay [9] and in assay [10] were 0.151 (inactive), -0.18 (inactive) and -1.29, respectively. In assay [2], this compound had a composite z-score of 1.55.
In the case of `COc1ccc(C(O)C2C=CC3C(=O)NC(=O)C3N2Nc2ccccn2)cc1OCc1ccccc1` (stereo not given), the z-score in assay [1] was -0.325 (inactive); in [3] it was 1.68 (inactive); in [4], 0.396 (inactive); in assay [5], 0.479 (inactive); in assay [6] it was 1.04 (inactive); in assay [7] it was -0.432. In addition, the values for the z-score in assay [8], in assay [9] and in assay [10] were -1.49 (inactive), -3.05 (inactive) and -2.03, respectively. In assay [2], this compound had a composite z-score of -0.106.
For `COC(=O)c1c(CC[C@@H](CO)NC(=O)N[C@@H](Cc2ccccc2)Cn2cc(C3(O)CCCCC3)nn2)oc(C(C)=O)c1C(=O)OC`, the z-score in assay [1] was 1.27 (inactive); in [3] it was 2.27 (inactive); in assay [4], 0.566 (inactive); in [5], 0.999 (inactive); in assay [6] it was 0.312 (inactive); in [7], 1.93. For the same compound, the results for the z-score in assay [8], in [9] and in assay [10] were -5.26 (inactive), -2.18 (inactive) and -4.82, respectively. Also, the composite z-score in assay [2] came out at 0.101.
On to `C=C(COC)C(=O)CC[C@@H](OC(=O)c1cccnc1)c1ccc(CO)o1`, for which the z-score in [1] is 0.272 (inactive); in assay [3], 1.47 (inactive); in assay [4] it was 0.145 (inactive); in assay [5], 0.0755 (inactive); in assay [6], 0.038 (inactive); in assay [7], -0.0125. In addition, the results for the z-score in assay [8], in assay [9] and in [10] were 1.59 (inactive), 0.304 (inactive) and 0.21, respectively. The same compound gave a composite z-score in assay [2] of -0.0536.
For `NC(=O)NCC#Cc1ccc2c(c1)[C@]1(C(=O)N2)[C@H](C(=O)N2CCCCCCC2)[C@H]2C(=O)O[C@H](c3ccccc3)[C@H](c3ccccc3)N2[C@@H]1c1ccc(OCCO)cc1`, the z-score was -0.518 (inactive) in [1]; 2.66 (inactive) in [3]; 0.66 (inactive) in [4]; 0.391 (inactive) in assay [5]; 0.286 (inactive) in [6]; -0.378 in assay [7]. Besides, the z-score is 1.35 (inactive) in assay [8], -1.11 (inactive) in assay [9] and -0.67 in assay [10]. Moreover, the composite z-score in assay [2] turned out to be 1.4.
Regarding `COc1ccc(C#Cc2ccc3c(c2)[C@]2(C(=O)N3)[C@H](C(=O)NC[C@H](O)c3ccccc3)[C@H]3C(=O)O[C@H](c4ccccc4)[C@H](c4ccccc4)N3[C@@H]2c2ccc(OCCO)cc2)cc1`, the z-score in assay [1] is -0.877 (inactive); in assay [3], 2.93 (inactive); in assay [4], 1.97 (inactive); in assay [5], -0.0845 (inactive); in [6], 1.52 (inactive); in assay [7], -0.321. The z-score in [8] was 1.4 (inactive); in assay [9], -1.22 (inactive); in [10], 0.636. The composite z-score in [2] was 0.0711.
Turning to `CC(C)(C)N1CC=CC23O[C@@H]4C=CCOC(=O)[C@@H]4[C@H]2C(=O)N(CCCCCO)[C@@H]3C1=O` (stereo not given in full), the z-score is -0.197 (inactive) in assay [1]; 0.987 (inactive) in [3]; 0.624 (inactive) in assay [4]; 1.47 (inactive) in assay [5]; 0.453 (inactive) in assay [6]; -0.301 in [7]. Also, the z-score is 1.27 (inactive) in [8], 0.436 (inactive) in [9] and 1.52 in [10]. In assay [2], this compound showed a composite z-score of -0.0094.
On to `CC1CC/C=C\[C@H]2OC34C=CCN(Cc5ccccc5)C(=O)[C@H]3N(CCCCCO)C(=O)[C@@H]4C2C(=O)O1` (stereo not given in full), for which the z-score in assay [1] was -0.94 (inactive); in [3], -0.365 (inactive); in assay [4], -0.0369 (inactive); in assay [5], -0.692 (inactive); in assay [6], -0.0374 (inactive); in [7] it was -0.689. Moreover, the figures for the z-score in [8], in assay [9] and in [10] were 0.852 (inactive), -0.14 (inactive) and 1.34, respectively. Also, the composite z-score in [2] is -0.326.
As for `CCOC(=O)C[C@H]1[C@H](OC(=O)Cc2ccc3c(c2)OCO3)[C@@H](NC(=O)c2ccc(-c3ccccc3)cc2)c2cc(OCCCO)ccc2N1C(=O)c1ccccc1`, the z-score is 2.36 (inactive) in assay [1]; 8.3 (active) in assay [3]; 1.63 (inactive) in assay [4]; -0.825 (inactive) in assay [5]; 0.505 (inactive) in [6]; -0.0321 in assay [7]. Besides, the z-score in assay [8] is -0.588 (inactive); in assay [9] it was 0.674 (inactive); in [10] it was 1.8. The composite z-score in [2] is -0.122.
Regarding `Cc1ccc(S[C@]2(C(=O)NC3CC3)CC(=O)N(Cc3ccccc3)[C@@H]2c2ccc(CO)cc2)cc1`, the z-score in [1] is -0.485 (inactive); in [3] it was 1.28 (inactive); in assay [4] it was 0.216 (inactive); in assay [5], -0.552 (inactive); in [6] it was -0.331 (inactive); in assay [7], 0.0262. For the same compound, the z-score is -0.106 (inactive) in assay [8], 1.09 (inactive) in assay [9] and 0.997 in [10]. Moreover, the composite z-score in assay [2] was 0.106.
